According to PubChem BioAssay (NCATS):
Results filed as inconclusive are left out. Active and inactive are the calls of the source. Calls come from the whole dose curve; as a rule, active = well fitted activation curve with a large enough effect; inconclusive = small, poorly fitted or top-dose-only effect; inactive = no such curve, though single readings can be large or run the other way.

molecular target: Rap guanine nucleotide exchange factor 3 (Homo sapiens) (UniProt O95398); assay: Confirmatory qHTS for agonist of cAMP-regulated guanine nucleotide exchange factor 3 (EPAC1) (AID 1645881); conditions: EPAC1 Rap1B BODIPY-GDP exchange fluorescence; series mostly up to 154 µM;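 note: EPAC1 catalysed release of BODIPY-GDP from Rap1B seen as fluorescence loss; nearly all actives have a fitted effect of over 75% in size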
Sequence (O95398 whole entry, looked up): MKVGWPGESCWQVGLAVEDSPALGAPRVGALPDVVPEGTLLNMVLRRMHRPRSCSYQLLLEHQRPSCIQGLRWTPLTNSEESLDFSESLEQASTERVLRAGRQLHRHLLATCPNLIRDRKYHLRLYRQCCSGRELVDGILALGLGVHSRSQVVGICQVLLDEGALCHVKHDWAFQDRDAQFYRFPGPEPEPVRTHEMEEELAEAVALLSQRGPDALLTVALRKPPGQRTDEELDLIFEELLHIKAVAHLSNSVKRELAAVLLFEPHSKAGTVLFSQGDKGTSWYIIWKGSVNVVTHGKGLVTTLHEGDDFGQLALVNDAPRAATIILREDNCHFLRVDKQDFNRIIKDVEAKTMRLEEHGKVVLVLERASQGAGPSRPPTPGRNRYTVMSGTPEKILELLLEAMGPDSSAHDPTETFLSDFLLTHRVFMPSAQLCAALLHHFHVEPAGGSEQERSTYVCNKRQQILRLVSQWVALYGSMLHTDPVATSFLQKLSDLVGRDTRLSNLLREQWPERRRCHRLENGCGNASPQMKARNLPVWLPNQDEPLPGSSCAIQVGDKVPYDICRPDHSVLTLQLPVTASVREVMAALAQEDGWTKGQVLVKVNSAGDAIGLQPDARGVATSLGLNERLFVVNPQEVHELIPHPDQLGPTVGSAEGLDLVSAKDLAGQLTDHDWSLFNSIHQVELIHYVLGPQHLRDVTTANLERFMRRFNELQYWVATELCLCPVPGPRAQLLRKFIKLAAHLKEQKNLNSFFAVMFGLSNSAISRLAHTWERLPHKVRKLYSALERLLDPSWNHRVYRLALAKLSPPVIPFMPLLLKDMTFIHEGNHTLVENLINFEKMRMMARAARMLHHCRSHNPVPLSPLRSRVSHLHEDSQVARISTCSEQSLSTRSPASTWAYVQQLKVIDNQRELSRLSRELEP

Potency, inactive:
Cc1cccc(S(=O)(=O)Nc2ccc(S(=O)(=O)Nc3nccs3)cc2)c1, CCc1nc(Oc2cccc(F)c2)c2oc3ccccc3c2n1, CCOC(=O)c1cc2c(=O)n3ccccc3nc2n(Cc2ccco2)c1=NC(=O)c1c(F)cccc1Cl, CCCC(=O)OC1CC(C)N(C(=O)c2ccccc2)c2ccc(C)cc21 (stereo not given), COc1ccc(OC)c(NC(=O)CSc2nc(O)cc(=O)n2CC(C)C)c1, COc1cc(NC(=O)c2cccc([N+](=O)[O-])c2)ccc1NC(=O)c1ccco1, CCCC1=C(C(=O)OCC)C(c2ccco2)C(C#N)=C(N)O1 (stereo not given), O=C1CCC[C@@H]2CC(N(Cc3cc4ccccc4s3)c3ccccc3)C[C@@H]3CCN1[C@H]23 (stereo not given in full), COc1ccc(C2C=C(c3ccc(Br)cc3)Nc3nnnn32)c(OC)c1 (stereo not given), CC(=O)N1CCC[C@H]1C(=O)NCC1Cc2cc(-c3cccc(OC(F)(F)F)c3)ccc2O1 (stereo not given in full), CC(=O)N1N=C(c2ccc(Cl)cc2)CC1c1ccc([N+](=O)[O-])cc1 (stereo not given), CCOc1cc(-c2ccc(OC(=O)c3ccccc3)c(OC)c2)cc(=O)c2c(C)oc(C)c12, CCCOc1ccc(/C=C2/C(=O)ON=C2C)cc1Cl, C#CCN(Cc1nc(N2CCOCC2)c2ccc(Cl)cc2n1)Cc1ccco1, CCOc1cc(CNCCSc2nnnn2C)ccc1OCc1ccc(Cl)cc1Cl, Cc1noc(C)c1COc1ccccc1C(=O)NC(C)c1ccc(Cl)cc1 (stereo not given), CCOC(=O)c1ccc(NC(=O)c2c(NCc3cccs3)sc3c2CCCCC3)cc1, O=C(NNC(=O)c1ccccc1F)c1cccc(-n2cccc2)c1, CC1=NN(c2ccccc2)C(=O)C1=Cc1ccccc1, CSc1cccc(N2CC(C(=O)Nc3cccc(S(=O)(=O)N4CCCC4)c3)CC2=O)c1 (stereo not given), COC(=O)Cn1c(CN2CCc3ccccc3C2)nc2c1c(=O)n(C)c(=O)n2C, CC(C)Cc1ccc(CN2CCCC(NC(=O)c3cnc4ccccn4c3=O)C2)cc1 (stereo not given), CN(C)c1ccc(C(=O)Nc2sc(Nc3ccccc3)nc2C(N)=O)cc1, O=C(Nc1c(-c2ccc3c(c2)OCO3)[nH][nH]c1=O)c1ccccc1, Cc1ccccc1NC(=O)c1sc2nc(-c3cc4ccccc4oc3=O)[nH]c(=O)c2c1C, Cc1cccc(CN2Cc3cccc4c3[C@H](C=CC4)CC2=O)c1, O=C(c1ccc(Br)cc1)C(CN1CCOCC1)c1ccccc1 (stereo not given), COc1ccc(C(=O)CSc2nnc(-c3ccco3)c(-c3ccco3)n2)cc1, CN(c1ccccc1)c1ccc(/C=C(/CCC(=O)O)c2nc3ccccc3s2)cc1[N+](=O)[O-], NS(=O)(=O)c1ccc2c(c1)C1C=CCC1C(C1CC=CCC1)N2 (stereo not given), CC(CNC(=O)c1sc2ncccc2c1-n1cccc1)c1ccccc1 (stereo not given), Cc1ccc(NC(=O)c2sc3nc(-c4ccncc4)ccc3c2N)cc1, O=C(NC1(O)C(=O)c2ccccc2C1=O)c1ccc(C(F)(F)F)cc1, Cc1ccc(N=C2NC(=O)/C(=C/C=C/c3ccco3)S2)cc1, CCOC(=O)C1CCc2c(ccc3ccccc23)N1CCC#N (stereo not given), CCc1nc2c(OCc3ccc(C(F)(F)F)cc3)cccn2c1N(C)C(=O)C(C)C, O=C(NCc1ccc2c(c1)CCN2C(=O)c1ccccc1)Nc1cccc(C(F)(F)F)c1, Cc1cccc(NC(=O)CSCC(=O)Nc2cccc(S(=O)(=O)N3CCCCCC3)c2)c1, CCOc1cccc(CNc2ccc(O)cc2)c1OCc1ccc(Cl)cc1Cl, COc1ccc(C(=O)CC2(O)C(=O)N(Cc3cccc(C(F)(F)F)c3)c3ccccc32)cc1 (stereo not given)
